# High-throughput results: PubChem, National Center for Advancing Translational Sciences (NCATS)
# Shown is part of a subset that was picked to be rich in hits.
# p53null 39C tox – qHTS Screen for Compounds that Selectively Target Cancer Cells with p53 Mutations: Cytotoxicity of p53 Null Cells at the Nonpermissive Temperature. Potency, µM (doses to about 46.1 µM), inactives show top-dose activity, negative = cell killing, actives largely listed as cytotoxic. hit rate 0.97% among 55,000. H1299 p53-null (neo) cells, 39C, ATPlite viability, 24 h;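 also: 0% = DMSO only and -100% = full killing by 100 µM tamoxifen; nearly all actives have a fitted effect of over 50% in size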
#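 Following overnight plating at 37C (600 cells/well), H1299-neo or H1299-p53A138V cells are dosed up to 46 uM. Incubation lasts 24 hr at 39C before ATP detection.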
# SKOV3 invasion – Primary qHTS assay for Inhibitors of ovarian cancer metastasis using an organotypic tumor microenvironment (TME) model; hit rate 0.1% among 46,000; SKOV3ip1-GFP adhesion/invasion on 3D omental model, fluorescence; Potency, µM (highest dose often 45.8 µM), for the others: top-dose activity change, negative = inhibition, most hits filed as inhibitors;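 also: plate controls were DMSO wells for no effect and tomatine positive control wells for full effect; nearly all actives have a fitted effect of over 65% in size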
#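 Primary human omental fibroblast/mesothelial 3D culture pre-formed 48 h. SKOV3ip1-GFP cells added with compounds (0.36-46 umol/L), incubated 2 h RT/16 h 37 C, fixed; GFP cells quantified at 488/509 nm.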
# p53null 32C tox – qHTS Screen for Compounds that Selectively Target Cancer Cells with p53 Mutations: Cytotoxicity of p53 Null Cells at the Permissive Temperature; H1299-neo p53 null cells, ATP luminescence, 24 h, 32C; Potency, µM (doses to about 46.1 µM), for the others: top-dose activity change, negative = cytotoxicity, actives largely listed as cytotoxic; hit rate 0.62% among 55,000;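 also: 0% = DMSO only and -100% = full killing by 100 µM tamoxifen; nearly all actives have a fitted effect of over 55% in size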
#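 Luminescent ATP readout gave cell viability of p53-null H1299-neo cells after a 24 h compound exposure at the permissive 32C. Titrations ran up to 46 uM, and AC50s were fitted with the standard Hill equation.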
# NTMT1 inhibitor – Primary qHTS for Inhibitors of N-terminal methyltransferase 1 (NTMT1): MTaseGlo Assay; hit rate 2.5% among 59,000; NTMT1 MTase-Glo SAH luminescence, purified enzyme; AID 1645870, 2021; Potency, µM (series often up to 114 µM), inactives show at the highest dose activity change, negative = inhibition, most hits filed as inhibitors;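 also: plate controls were DMSO vehicle for no effect and no enzyme for full effect; nearly all actives have a fitted effect of over 65% in size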
# Target sequence (Q9BV86 whole entry, looked up): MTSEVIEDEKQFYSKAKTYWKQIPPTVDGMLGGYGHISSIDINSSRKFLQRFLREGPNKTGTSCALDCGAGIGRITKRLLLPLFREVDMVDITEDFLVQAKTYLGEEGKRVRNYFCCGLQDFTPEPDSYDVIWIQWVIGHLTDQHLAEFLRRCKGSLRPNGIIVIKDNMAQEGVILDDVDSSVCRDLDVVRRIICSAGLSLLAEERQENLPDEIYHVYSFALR
# Starred values were filed as active, the others as inactive; i = inactive; ? = inconclusive; . = not tested or not shown; ! = repeats disagree; [ ] = dose if it differs, or a comment. Calls follow the shape of the dose curve; as a rule, active = well fitted curve in the direction sought with a large enough effect; inconclusive = small, poorly fitted or top-dose-only effect, or another doubt; inactive = no such curve, though single readings can be large; an effect the other way counts as inactive or inconclusive. Potency is read from the fitted curve at half-maximal effect.
SMILES,p53null 39C tox,SKOV3 invasion,p53null 32C tox,NTMT1 inhibitor
COc1ccc(CCNC(=O)Cn2nc(C)c3c(C)n(-c4ccc(C)cc4)nc3c2=O)c(OC)c1,3.0%,-19.6%,1.8%,44.7µM*
CNc1oc(-c2cccc3ncccc23)nc1C#N,.,.,.,-3.1%
O=C(O)c1ccccc1-c1ccc(/C=c2\sc3nc4cc(Br)cnc4n3c2=O)o1,.,.,.,35.5µM*
COc1ccccc1-c1cc(C(=O)Nc2sc3c(c2C#N)CCCC3)no1,0.0%,i,-6.2%,-17.5%
O=C(Nc1ccccc1F)c1ccc2c(Cl)c3c(nc2c1)CCC3,1.58µM*,-16.1%,1.26µM*,25.1µM*
Cc1ccc2scc(N3CCC(C)CC3)c(=O)c2c1,20µM*,-22.0%,?,?
O=[S+]([O-])(Nc1ccc(C2CCNCC2)cc1)c1ccc(NCc2ccc(Br)cc2O)cc1,.,.,.,50.1µM*
O=c1c2ccc([N+](=O)[O-])cc2nc2sc(Nc3ccc4c(c3)CCC4)nn12,.,.,.,8.9%
c1ccc(-c2nc(-c3ccccn3)no2)cc1,7.94µM*,.,5.62µM*,.
CCC(c1ccc(O)cc1)C(CC)c1ccc(O)cc1 (stereo not drawn),.,-20.7%,.,?
C=C1CC2(C(=O)O)CC1CCC2C1(C)CCCC2(C)C(=O)OC(O)C21 (stereo not drawn),.,.,.,16.3%[29.8 µM]
CCCCOC(=O)c1cccc(NC(=O)c2cc3ccccc3o2)c1,12.6µM*,-25.1%,10µM*,1.0%
C/C=C(\C)[C@@H]1C(C)=C[C@@H]2[C@H]([C@@H]1/C=C/C=C/C(=O)O)[C@@H](C)CC[C@@H]2O,.,.,.,4.4%[29.8 µM]
COC(=O)c1scc(-c2ccc(C)cc2)c1S(=O)(=O)Nc1cc(OC)c(OC)c(OC)c1,-2.7%,i,10.2%,89.1µM*
CCNC(=O)c1c(NC(=O)c2nc(S(=O)(=O)CC)ncc2Cl)sc2c1CCCC2,25.1µM*,?,18.6%,-5.7%
Cc1ccc(C2c3c(-c4cc(C)ccc4O)n[nH]c3C(=O)N2Cc2ccco2)cc1 (stereo not drawn),?,?,17.8µM*,7.0%
COc1cc(-c2nc(Nc3ccc(F)c(F)c3)c3ccccc3n2)c(F)cn1,.,.,.,4.8%[57.5 µM]
O=C(O)c1ccc2cc(-c3ccc(O)c(C45CC6CC(CC(C6)C4)C5)c3)ccc2c1,.,5.5%,.,50.1µM*!
O=C(NCCCN1CCCCC1)c1cc(Sc2ccc(Cl)cc2)nc2ccccc12,18.6%,i,-4.6%,89.1µM*
Cc1[nH]c2ccc(C(=O)NCCc3ccccc3Cl)cc2c1C,-28.5%,i,-6.2%,89.1µM*
O=C(CSc1nnc(-c2ccc([N+](=O)[O-])cc2)o1)Nc1ccccc1,6.31µM*,i,?,7.6%
COc1ccc(CNC(=O)c2nc(S(=O)(=O)Cc3ccccc3)ncc2Cl)cc1,12.6µM*,3.55µM*,-4.2%,14.2%
Cc1ccc(NC(=O)Nc2ccc3nc(N4CCN(C)CC4)cc(C)c3c2)cc1C,?,?,?,89.1µM*
COc1ccccc1-c1nc(NCc2ccc(-c3cccnc3)cc2)c2ccccc2n1,.,.,.,8.2%
Cc1cccc(-n2ncc3c(N4CCCC(C)C4)ncnc32)c1 (stereo not drawn),2µM*,i,3.16µM*,?
SMILES,p53null 39C tox,SKOV3 invasion,p53null 32C tox,NTMT1 inhibitor
Cc1cc(-c2ccc(/C=C3\SC(=Nc4ccc(Cl)c(C(=O)O)c4)NC3=O)o2)c([N+](=O)[O-])cc1C,.,.,.,25.1µM*
CN(C)c1ccc(C(CNS(=O)(=O)c2ccc(F)cc2)N2CCOCC2)cc1 (stereo not drawn),3.9%,-8.9%,1.5%,-1.0%
Cc1cc(N[S+](=O)([O-])c2ccc(NC(=O)Cn3c(=O)oc4ccc(Cl)cc43)cc2)no1,.,.,.,17.0%
O=C(Nc1cccnc1)c1cccnc1,-14.7%,.,-5.5%,.
COc1cc(NC(=O)c2cc3ccccn3n2)cc(OC)c1OC,-4.5%,0.9%,-15.8%,.
COc1ccc(C2N=C(N)Nc3nc4ccccc4n32)cc1 (stereo not drawn),28.8%,-8.1%,-5.9%,-7.5%
COc1cc(O)c2c(c1)C1=CC(O)C(O)CC1(C)OC2=O (stereo not drawn),.,.,.,4.2%[57.5 µM]
CCOc1cc(CNCCSc2nnnn2C)cc(Cl)c1OCc1ccc(Cl)cc1,11.2µM*,?,?,21.4%
COc1ccc(-c2coc3c2c(C)cc2oc(=O)c(CC(=O)O)c(C)c23)cc1,5.4%,-7.1%,-21.2%,-16.0%
Cc1cccc2sc(N(Cc3cccnc3)C(=O)CCS(=O)(=O)c3ccccc3)nc12,12.6µM*,-19.8%,?,-0.5%
CC(=O)Nc1sc2c(c1Br)CCNC2,.,.,.,14.6%
O=C(NCCc1ccccc1)c1ccc2c(c1)nc1n2CCOC1,10µM*,-4.7%,7.94µM*,3.2%
Cc1ccc(C)c(N2CCN(C(=O)c3ccc4c(c3)c(C)c(C)n4C)CC2)c1,25.1µM*,28.1%,34.5%,-5.0%
CCOc1ccc(NC(=O)c2ncn(-c3ccccc3)n2)cc1,-18.8%,7.1%,-17.2%,-2.9%
O=C(c1cc2ccc3cccnc3c2[nH]1)N1CCN(c2ccc(Cl)cc2)CC1,-14.8%,-1.3%,-10.5%,-1.5%
COc1ccc(C2COc3cc(O)ccc3C2)c(O)c1 (stereo not drawn),.,.,.,8.7%[57.5 µM]
COC(=O)c1cc(S(=O)(=O)N2CCN(c3cccc(C)c3)C(C)C2)cn1C (stereo not drawn),12.6µM*,4.1%,-10.4%,0.9%
Cc1ccc2scc(N3CCCCC3)c(=O)c2c1,12.6µM*,4.1%,10µM*,?
Nc1c(-c2ccncc2)cc[nH]c1=O,.,.,.,79.4µM*
COc1cccc(CCN2C(=O)c3ccccc3NC2c2ccc(OC)c(COc3c(C)cc(NC(C)=O)cc3C)c2)c1 (stereo not drawn),.,.,.,16.2%
COc1cc(/C=C2\C(=O)Nc3ccccc32)ccc1O,.,.,.,79.4µM*
COc1ccc(CNc2nc(-c3ccccc3C(F)(F)F)nc3ccccc23)cc1,.,.,.,7.7%
Cc1ccccc1C(=O)N1CCc2cc(-c3cccc(NC(=O)Cc4ccc5c(c4)OCO5)c3)ccc21,.,.,.,-1.4%
CCC(C)S(=O)(=O)c1oc(-c2ccc(F)cc2)nc1S(=O)(=O)c1ccc(F)cc1 (stereo not drawn),-17.5%,3.55µM*,25.1µM*,14.5%
FC(F)(F)c1ccccc1-c1nc(NCC23CC4CC(CC(C4)C2)C3)c2ccccc2n1,.,.,.,-4.7%[57.5 µM]
CCc1ccccc1N1C(=O)N(Cc2cccc(Cl)c2)c2ccccc2S1(=O)=O,15.4%,2.5%,2.2%,89.1µM*
COCCCNC(=O)c1oc2c(c1C)-c1nn(Cc3ccc(Cl)cc3)cc1CC2,-8.0%,-9.0%,24.7%,-1.4%
